Screening results (PubChem)
Hits are enriched below; roughly 1.1% of the tested compounds scored in any of these assays.
CatS block – human cathepsin S inhibition; recombinant cathepsin S, AMC dipeptide fluorescence, pooled mixtures; 0.06% of 62,000 active; AID 501; inhibition, %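 (tested at 5 µM per compound within 10-compound mixtures)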; in the data active means inhibition above about 32%, passing the limit was not always enough
SKBR3 24h inh – SK-BR-3 proliferation inhibitors; SK-BR-3 viability, CellTiter-Glo ATP luminescence, 24 h; stronger effect = lower value; viability, % at 10 µM; 0.47% of 41,000 active;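 active means viability at or below the median of all test compounds minus 3 SD, in both replicates if run twice, cut at about 45% in these data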
HER2 expr 66K – Her2 kinase expression inhibition. SKBR-3 HER2 protein level, AlphaScreen, 18-24 h; stronger effect = lower value. 0.69% of 65,000 active. AID 645. HER2 level % of control, % at 10 µM. P04626;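 active means HER2 level under 5% of the carrier-only control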
CatB mixtures – human cathepsin B inhibition by mixtures. Purified cathepsin B, AMC dipeptide fluorescence, compound mixtures. inhibition, %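 (ten-compound pools at 5 µM per compound and 50 µM total)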. 0.06% of 62,000 active. AID 488; in the data active means inhibition above about 22%, passing the limit was not always enough
CatL block – inhibitors of human cathepsin L. P07711. AID 460. 0.17% of 58,000 active. purified cathepsin L, fluorogenic substrate, fluorescence. inhibition, %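 (tested at 10 µM)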; in the data active means inhibition above about 45%
CatB inh – blocks human cathepsin B protease activity | purified cathepsin B, fluorogenic substrate, fluorescence | inhibition, %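 (tested at 10 µM)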 | 0.1% of 63,000 active | AID 453; in the data active means inhibition above about 21%
Hits are given with their value; . = inactive; / = not tested or not shown.

SMILES | CatS block | SKBR3 24h inh | HER2 expr 66K | CatB mixtures | CatL block | CatB inh
Cc1cccc2cc(C#N)c(NCCNS(=O)(=O)c3ccc4c(c3)OCCO4)nc12 | . | 29.6 | . | . | . | .
Cc1cccc2cc(C#N)c(NCCNC(=O)NC3CCCCC3)nc12 | . | . | . | . | . | .
CCOC(=O)N1CCC(c2nc3ccccc3[nH]2)CC1 | . | . | . | . | . | .
CCOC(=O)c1c(-c2cccs2)csc1NC(=O)c1ccco1 | . | . | -28.0 | . | . | .
CCCc1c(C)c2cccc(C)c2[nH]c1=O | . | / | . | . | . | .
Cc1cc2nnc(SC3CCOC3=O)n2c2ccccc12 (stereo unspecified) | / | / | . | / | / | /
COC(=O)c1ccc(NC(=O)c2ccc(CN3CCOCC3)cc2)cc1 | . | . | . | . | 84.1 | .
Cc1noc(C)c1CSCC(=O)OCC(=O)NC1CCCCC1 | . | 32.4 | . | . | . | .
O=C(CSc1oc(-c2ccccc2)nc1S(=O)(=O)c1ccc(F)cc1)NCC1CCCO1 (stereo unspecified) | . | . | -21.4 | . | . | .
Cc1sc2ncnc(Sc3nnnn3-c3ccc(Cl)cc3)c2c1C | . | / | -13.3 | . | . | .
Cc1cc(N2CCCCC2)n2nc(C)c(-c3ccccc3)c2n1 | . | . | . | . | . | .
CCSc1ccccc1C(=O)n1nnc2ccccc21 | . | . | . | 29.7 | . | 32.2
COc1ccc(CCN2CCC(Nc3nc4ccccc4n3Cc3ccc(F)cc3)CC2)cc1 | . | 23.5 | -11.3 | . | . | /
O=C1/C(=N/n2cnnc2)c2ccccc2N1Cc1ccccc1 | . | . | -15.9 | . | . | .
Cc1[nH]nc2c1C1(CCC3(CC1)OCCO3)C(C#N)=C(N)O2 | . | . | . | . | . | .
Cc1occc1C(=O)n1nnc2ccccc21 | . | / | . | . | . | .
Cc1noc(C)c1C(=O)OCC(=O)c1c(N)n(CC(C)C)c(=O)n(C)c1=O | . | / | . | . | . | .
COc1ccc(C(=O)COC(=O)CSCc2c(C)noc2C)cc1OC | . | / | . | . | . | .
CCOc1ccc(NS(=O)(=O)c2ccc(OCC(=O)N3CCCC3)cc2)cc1 | . | . | . | . | . | .
CCOc1ccc(NS(=O)(=O)c2ccc(NS(C)(=O)=O)cc2)cc1 | . | / | . | . | 76.2 | .
CC(=O)CCc1c(C)c2cccc(C)c2[nH]c1=O | . | . | . | . | 104.5 | .
O=C(N1CCOCC1)N(CCN1CCOCC1)Cc1cccc(Cl)c1 | . | . | . | . | . | .
c1coc(-c2nnc(SCc3nc4ccccc4[nH]3)o2)c1 | . | . | . | . | . | .
CN(Cc1cc2ccccc2[nH]c1=O)C(=O)C1CCCCC1 | . | . | . | . | . | .
CCC(C)NC(=O)COc1ccc(S(=O)(=O)N2CCOCC2)cc1 (stereo unspecified) | . | . | . | . | / | .
SMILES | CatS block | SKBR3 24h inh | HER2 expr 66K | CatB mixtures | CatL block | CatB inh
Cc1cc(SCC#N)n2nc(C)c(-c3ccccc3)c2n1 | . | . | . | . | 47.6 | .
COc1cccc(OC)c1C(=O)Nc1ccc(CN2CCOCC2)cc1 | . | . | . | . | . | .
CCCS(=O)(=O)N1CCC(C(=O)N2CCC(Cc3ccccc3)CC2)CC1 | . | / | -27.4 | . | . | .
CCOC(=O)c1c(-c2cccs2)csc1NC(=O)CN1CCOCC1 | . | / | . | . | . | .
Cc1cc2nnc(SC(C)C#N)n2c2ccccc12 (stereo unspecified) | . | / | -27.7 | . | . | .
Nc1nc2n(n1)C1(CCCCC1)C1=C(CCCC1)N2 | . | / | . | 68.9 | . | 39.1
Cc1ccc(NC(=O)CNc2cccc(C)c2C)c(C)c1 | . | / | -27.6 | . | . | .
COc1cc(C2c3c(oc4c(C)cc(C)cc4c3=O)C(=O)N2Cc2cccnc2)ccc1O (stereo unspecified) | . | 34.8 | . | . | . | .
CSCC[C@H](NC(=O)NCc1ccc(F)cc1)C(=O)O | . | . | -15.0 | . | . | .
COC(=O)C1=C(N)Oc2cc(C)n(C)c(=O)c2C1c1ccc(Cl)c(Cl)c1 (stereo unspecified) | . | . | 3.3 | . | . | .
CCCCCN=Cc1c(C)[nH]n(-c2nc3ccccc3s2)c1=O | . | / | -20.2 | . | . | .
Cc1nc2c(c(=O)n1CC1CCCO1)c1nc3ccccc3nc1n2CC(C)C (stereo unspecified) | . | . | . | . | . | .
CCCc1[nH]n(-c2nc3ccccc3s2)c(=O)c1C=NCCN1CCOCC1 | / | . | . | / | . | .
Cc1sc2ncnc(SCc3ccco3)c2c1C | . | / | . | . | . | .
